# Assay results taken from PubChem BioAssay AID1159580 (chemical genetic matrix, 2015).
# About 2,000 (36%) of roughly 5,500 compounds were called active. Roughly 18% stayed inconclusive and do not appear here. The list shows a part of the results. A number with no mark means an inactive call. Cut-off read from the data, not from the text of the source: active = normalized growth mostly below about 0.91 (no sharp cut-off); inconclusive = no clear call, values can overlap the other calls; inactive = mostly above about 0.92.
# Test: chemical genetic growth profiling, strain panel (AID 1159580);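 note: tested at 20 µM; growth read once vehicle control cultures reached saturation at 30 °C; 1 = growth at the plate median or of vehicle wells; lower values mean less growth of the strain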
# Conditions: growth OD
structure (smiles),measurement,setting,value
O=C(O)CCCOc1ccc(Cl)cc1Cl,normalized growth,"S. cerevisiae deletion strains, locus YJR075W, strain HOC1, active compounds read low",0.999
same,normalized growth,"S. cerevisiae deletion strains, locus YKL009W, strain mrt4, active compounds read low",0.967
same,normalized growth,"S. cerevisiae deletion strains, locus YKL068W, active compounds read low",0.986
same,normalized growth,"S. cerevisiae deletion strains, locus YKL085W, strain MDH1 (second series), active compounds read low",0.984
same,normalized growth,"S. cerevisiae deletion strains, locus YKL085W, strain MDH1, active compounds read low",0.984
same,normalized growth,"S. cerevisiae deletion strains, locus YKL160W, strain elf1, active compounds read low",0.953
same,normalized growth,"S. cerevisiae deletion strains, locus YKL190W, strain CNB1, active compounds read low",0.982
same,normalized growth,"S. cerevisiae deletion strains, locus YKR001C, strain vps1, active compounds read low",0.996
same,normalized growth,"S. cerevisiae deletion strains, locus YKR026C, strain gcn3, active compounds read low",0.926
same,normalized growth,"S. cerevisiae deletion strains, locus YKR091W, strain srl3, active compounds read low",0.955
same,normalized growth,"S. cerevisiae deletion strains, locus YLL001W, strain dnm1, active compounds read low",0.94
same,normalized growth,"S. cerevisiae deletion strains, locus YLL026W, active compounds read low",0.945
same,normalized growth,"S. cerevisiae deletion strains, locus YLL041C, strain sdh2, active compounds read low",0.951
same,normalized growth,"S. cerevisiae deletion strains, locus YLR027C, strain aat2, active compounds read low",0.96
same,normalized growth,"S. cerevisiae deletion strains, locus YLR039C, strain RIC1, active compounds read low",0.965
same,normalized growth,"S. cerevisiae deletion strains, locus YLR058C, strain SHM2, active compounds read low",0.999
same,normalized growth,"S. cerevisiae deletion strains, locus YLR102C, strain apc9, active compounds read low",1.03
same,normalized growth,"S. cerevisiae deletion strains, locus YLR113W, strain HOG1, active compounds read low",0.584 (active)
same,normalized growth,"S. cerevisiae deletion strains, locus YLR221C, strain rsa3, active compounds read low",0.949
same,normalized growth,"S. cerevisiae deletion strains, locus YLR258W, strain gsy2, active compounds read low",0.943
same,normalized growth,"S. cerevisiae deletion strains, locus YLR262C, strain YPT6 (second series), active compounds read low",0.792 (active)
same,normalized growth,"S. cerevisiae deletion strains, locus YLR262C, strain YPT6, active compounds read low",0.976
same,normalized growth,"S. cerevisiae deletion strains, locus YLR268W, strain sec22, active compounds read low",1.02
same,normalized growth,"S. cerevisiae deletion strains, locus YLR320W, strain mms22, active compounds read low",0.955
same,normalized growth,"S. cerevisiae deletion strains, locus YLR330W, strain CHS5, active compounds read low",0.995
same,normalized growth,"S. cerevisiae deletion strains, locus YLR342W, strain FKS1 (second series), active compounds read low",0.997
same,normalized growth,"S. cerevisiae deletion strains, locus YLR342W, strain FKS1, active compounds read low",0.922
same,normalized growth,"S. cerevisiae deletion strains, locus YLR357W, strain rsc2, active compounds read low",0.888
same,normalized growth,"S. cerevisiae deletion strains, locus YLR370C, strain arc18, active compounds read low",0.936
same,normalized growth,"S. cerevisiae deletion strains, locus YLR371W, strain rom2, active compounds read low",1.01
same,normalized growth,"S. cerevisiae deletion strains, locus YLR384C, strain iki3, active compounds read low",0.945
same,normalized growth,"S. cerevisiae deletion strains, locus YLR418C, strain cdc73, active compounds read low",1.03
same,normalized growth,"S. cerevisiae deletion strains, locus YML016C, strain PPZ1, active compounds read low",0.999
same,normalized growth,"S. cerevisiae deletion strains, locus YML032C, strain rad52, active compounds read low",1.01
same,normalized growth,"S. cerevisiae deletion strains, locus YML120C, strain ndi1, active compounds read low",0.958
same,normalized growth,"S. cerevisiae deletion strains, locus YML124C, strain tub3, active compounds read low",1
same,normalized growth,"S. cerevisiae deletion strains, locus YMR058W, strain fet3, active compounds read low",0.947
same,normalized growth,"S. cerevisiae deletion strains, locus YMR078C, strain ctf18, active compounds read low",1.01
same,normalized growth,"S. cerevisiae deletion strains, locus YMR125W, strain sto1, active compounds read low",0.913
same,normalized growth,"S. cerevisiae deletion strains, locus YMR129W, active compounds read low",0.944
same,normalized growth,"S. cerevisiae deletion strains, locus YMR205C, strain PFK2, active compounds read low",0.955
same,normalized growth,"S. cerevisiae deletion strains, locus YMR223W, strain ubp8, active compounds read low",1.01
same,normalized growth,"S. cerevisiae deletion strains, locus YMR231W, strain pep5, active compounds read low",0.92 (active)
same,normalized growth,"S. cerevisiae deletion strains, locus YMR263W, strain SAP30, active compounds read low",0.989
same,normalized growth,"S. cerevisiae deletion strains, locus YMR307W, strain GAS1, active compounds read low",1
same,normalized growth,"S. cerevisiae deletion strains, locus YNL067W, strain RPL9B, active compounds read low",0.997
same,normalized growth,"S. cerevisiae deletion strains, locus YNL071W, strain lat1, active compounds read low",0.935
same,normalized growth,"S. cerevisiae deletion strains, locus YNL128W, strain TEP1, active compounds read low",1.01
same,normalized growth,"S. cerevisiae deletion strains, locus YNL153C, strain GIM3, active compounds read low",0.997
same,normalized growth,"S. cerevisiae deletion strains, locus YNL183C, strain NPR1, active compounds read low",0.731 (active)
same,normalized growth,"S. cerevisiae deletion strains, locus YNL209W, strain ssb2, active compounds read low",0.971
same,normalized growth,"S. cerevisiae deletion strains, locus YNL233W, strain BNI4, active compounds read low",0.971
same,normalized growth,"S. cerevisiae deletion strains, locus YNL248C, strain rpa49, active compounds read low",0.941
same,normalized growth,"S. cerevisiae deletion strains, locus YNL250W, strain rad50, active compounds read low",1
same,normalized growth,"S. cerevisiae deletion strains, locus YNL271C, strain bni1, active compounds read low",0.996
same,normalized growth,"S. cerevisiae deletion strains, locus YNL298W, strain CLA4, active compounds read low",0.976
same,normalized growth,"S. cerevisiae deletion strains, locus YNL307C, strain MCK1, active compounds read low",1.01
same,normalized growth,"S. cerevisiae deletion strains, locus YNL322C, strain KRE1 (second series), active compounds read low",0.882 (active)
same,normalized growth,"S. cerevisiae deletion strains, locus YNL322C, strain KRE1, active compounds read low",0.994
same,normalized growth,"S. cerevisiae deletion strains, locus YNR049C, strain mso1, active compounds read low",0.929
same,normalized growth,"S. cerevisiae deletion strains, locus YNR052C, strain pop2, active compounds read low",1.01
same,normalized growth,"S. cerevisiae deletion strains, locus YOL006C, strain TOP1, active compounds read low",1.04
same,normalized growth,"S. cerevisiae deletion strains, locus YOL012C, strain htz1",1.19
same,normalized growth,"S. cerevisiae deletion strains, locus YOL147C, strain pex11, active compounds read low",1.01
same,normalized growth,"S. cerevisiae deletion strains, locus YOR001W, strain rrp6, active compounds read low",0.953
same,normalized growth,"S. cerevisiae deletion strains, locus YOR061W, strain CKA2, active compounds read low",0.999
same,normalized growth,"S. cerevisiae deletion strains, locus YOR069W, strain VPS5, active compounds read low",1
same,normalized growth,"S. cerevisiae deletion strains, locus YOR070C, strain gyp1, active compounds read low",0.947
same,normalized growth,"S. cerevisiae deletion strains, locus YOR080W, strain dia2, active compounds read low",0.925
same,normalized growth,"S. cerevisiae deletion strains, locus YOR083W, strain WHI5, active compounds read low",0.956
same,normalized growth,"S. cerevisiae deletion strains, locus YOR106W, strain vam3, active compounds read low",0.942
same,normalized growth,"S. cerevisiae deletion strains, locus YOR136W, strain idh2, active compounds read low",1.02
same,normalized growth,"S. cerevisiae deletion strains, locus YOR144C, strain elg1, active compounds read low",1.02
same,normalized growth,"S. cerevisiae deletion strains, locus YOR184W, strain ser1, active compounds read low",1.03
same,normalized growth,"S. cerevisiae deletion strains, locus YOR231W, strain MKK1, active compounds read low",0.796 (active)
same,normalized growth,"S. cerevisiae deletion strains, locus YOR265W, strain rbl2, active compounds read low",0.943
same,normalized growth,"S. cerevisiae deletion strains, locus YOR270C, strain vph1, active compounds read low",0.971
same,normalized growth,"S. cerevisiae deletion strains, locus YOR290C, strain snf2, active compounds read low",0.962
same,normalized growth,"S. cerevisiae deletion strains, locus YOR316C, strain cot1, active compounds read low",1.01
same,normalized growth,"S. cerevisiae deletion strains, locus YPL051W, strain arl3, active compounds read low",0.943
same,normalized growth,"S. cerevisiae deletion strains, locus YPL055C, strain LGE1, active compounds read low",1.01
same,normalized growth,"S. cerevisiae deletion strains, locus YPL078C, strain atp4, active compounds read low",0.93
same,normalized growth,"S. cerevisiae deletion strains, locus YPL106C, strain sse1, active compounds read low",1.03
same,normalized growth,"S. cerevisiae deletion strains, locus YPL240C, strain hsp82, active compounds read low",0.937
same,normalized growth,"S. cerevisiae deletion strains, locus YPL241C, strain CIN2, active compounds read low",1
same,normalized growth,"S. cerevisiae deletion strains, locus YPL256C, strain CLN2, active compounds read low",0.756 (active)
same,normalized growth,"S. cerevisiae deletion strains, locus YPR119W, strain clb2, active compounds read low",1.01
same,normalized growth,"S. cerevisiae deletion strains, locus YPR141C, strain kar3, active compounds read low",1.01
same,normalized growth,"S. cerevisiae deletion strains, locus YPR163C, strain tif3, active compounds read low",1.02
same,normalized growth,"S. cerevisiae deletion strains, locus YPR167C, strain met16, active compounds read low",1.05
same,normalized growth,"S. cerevisiae deletion strains, strain wtn01, active compounds read low",1.01
same,normalized growth,"S. cerevisiae strains, strain wild type, active compounds read low",1
